Data from paper PMC7862700, “An all-to-all approach to the identification of sequence-specific readers for epigenetic DNA modifications on cytosine”.

Key:
Test in all cases: DAPPL (digital affinity profiling via proximity ligation, sequencing); 10 mM Tris-HCl pH 7.5, 50 mM NaCl, 1 mM DTT, 4% glycerol, room temperature, 30 min; GST-TFs on glutathione beads, 16-mer random dsDNA library, 0.1% formaldehyde crosslink after washing; high values mean tight binding
FEV = target: T1, FEV (Homo sapiens, UniProt Q99581 1-238); conditions: protein: recombinant; tags: N-terminal GST; dsDNA, one strand shown
T1 sequence: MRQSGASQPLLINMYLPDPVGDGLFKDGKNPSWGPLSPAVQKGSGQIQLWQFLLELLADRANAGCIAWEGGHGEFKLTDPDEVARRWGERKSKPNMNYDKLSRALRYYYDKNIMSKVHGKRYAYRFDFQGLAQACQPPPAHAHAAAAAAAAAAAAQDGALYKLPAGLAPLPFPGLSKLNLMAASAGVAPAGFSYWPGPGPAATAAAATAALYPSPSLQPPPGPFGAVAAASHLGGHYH
In short: (§1)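 The binding signal reported is, for every hexamer, its read frequency for a factor over its read frequency for the tag-only sample. Reads came from pools of yeast-expressed, GST-fused human transcription factors on glutathione beads, barcoded with DNA and mixed with that sample, which were incubated with 200 nmole of a random double-stranded 16-mer DNA library in Tris/NaCl/DTT/glycerol buffer at room temperature for 30 min. After washing, the pools were crosslinked with 0.1% formaldehyde, proximity-ligated with BsaI/T4 ligase for 1 h at 37 °C, PCR-amplified and sequenced on an Illumina NextSeq500.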

ETV5 = ETV5 (Homo sapiens, UniProt P41161 1-510); conditions: protein: recombinant; tags: N-terminal GST; dsDNA, one strand shown
ETV5, sequence (P41161 whole entry): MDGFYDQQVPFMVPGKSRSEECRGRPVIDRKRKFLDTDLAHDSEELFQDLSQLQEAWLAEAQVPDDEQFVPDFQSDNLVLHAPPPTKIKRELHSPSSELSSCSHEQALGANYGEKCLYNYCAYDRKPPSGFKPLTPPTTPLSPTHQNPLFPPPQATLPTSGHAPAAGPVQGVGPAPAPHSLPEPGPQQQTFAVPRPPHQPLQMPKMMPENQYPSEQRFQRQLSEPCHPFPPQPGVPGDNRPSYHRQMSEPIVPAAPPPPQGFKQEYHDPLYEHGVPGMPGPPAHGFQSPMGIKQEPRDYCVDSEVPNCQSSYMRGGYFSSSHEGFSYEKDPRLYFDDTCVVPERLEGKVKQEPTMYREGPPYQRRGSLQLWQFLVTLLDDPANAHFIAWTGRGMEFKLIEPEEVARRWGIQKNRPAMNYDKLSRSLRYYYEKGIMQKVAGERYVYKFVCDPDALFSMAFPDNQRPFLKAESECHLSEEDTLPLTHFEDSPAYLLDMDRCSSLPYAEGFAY
In short: as §1

HSF1 = HSF1 (Homo sapiens, UniProt Q00613 1-529); conditions: protein: recombinant; tags: N-terminal GST; chain copies: 3; dsDNA, one strand shown
HSF1, sequence (Q00613 whole entry): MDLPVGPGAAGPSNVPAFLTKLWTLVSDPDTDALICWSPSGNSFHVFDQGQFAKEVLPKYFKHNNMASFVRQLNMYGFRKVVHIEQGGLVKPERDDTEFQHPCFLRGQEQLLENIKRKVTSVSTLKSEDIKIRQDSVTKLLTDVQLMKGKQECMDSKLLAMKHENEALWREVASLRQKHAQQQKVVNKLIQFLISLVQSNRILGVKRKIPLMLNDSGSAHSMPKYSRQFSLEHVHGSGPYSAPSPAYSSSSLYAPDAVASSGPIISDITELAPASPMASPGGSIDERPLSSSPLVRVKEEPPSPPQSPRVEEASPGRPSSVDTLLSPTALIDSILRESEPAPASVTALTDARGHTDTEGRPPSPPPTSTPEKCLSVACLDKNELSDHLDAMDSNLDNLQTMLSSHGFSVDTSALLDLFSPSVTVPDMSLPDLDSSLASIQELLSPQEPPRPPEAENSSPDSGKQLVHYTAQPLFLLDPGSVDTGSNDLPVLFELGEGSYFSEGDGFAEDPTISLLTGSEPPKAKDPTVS
In short: as §1

SPIC = target: T2, SPIC (Homo sapiens, UniProt Q8N5J4 1-248); conditions: protein: recombinant; tags: N-terminal GST; dsDNA, one strand shown
T2 sequence: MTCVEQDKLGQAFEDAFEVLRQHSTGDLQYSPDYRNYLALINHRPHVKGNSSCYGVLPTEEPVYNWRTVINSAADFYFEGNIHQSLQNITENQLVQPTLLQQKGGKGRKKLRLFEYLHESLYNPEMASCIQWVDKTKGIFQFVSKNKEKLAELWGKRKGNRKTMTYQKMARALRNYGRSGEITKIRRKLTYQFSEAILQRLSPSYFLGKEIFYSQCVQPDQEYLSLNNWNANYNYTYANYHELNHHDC
In short: as §1

ELF4 = ELF4 (Homo sapiens, UniProt Q99607 1-663); conditions: protein: recombinant; tags: N-terminal GST; dsDNA, one strand shown
ELF4, sequence (Q99607 whole entry): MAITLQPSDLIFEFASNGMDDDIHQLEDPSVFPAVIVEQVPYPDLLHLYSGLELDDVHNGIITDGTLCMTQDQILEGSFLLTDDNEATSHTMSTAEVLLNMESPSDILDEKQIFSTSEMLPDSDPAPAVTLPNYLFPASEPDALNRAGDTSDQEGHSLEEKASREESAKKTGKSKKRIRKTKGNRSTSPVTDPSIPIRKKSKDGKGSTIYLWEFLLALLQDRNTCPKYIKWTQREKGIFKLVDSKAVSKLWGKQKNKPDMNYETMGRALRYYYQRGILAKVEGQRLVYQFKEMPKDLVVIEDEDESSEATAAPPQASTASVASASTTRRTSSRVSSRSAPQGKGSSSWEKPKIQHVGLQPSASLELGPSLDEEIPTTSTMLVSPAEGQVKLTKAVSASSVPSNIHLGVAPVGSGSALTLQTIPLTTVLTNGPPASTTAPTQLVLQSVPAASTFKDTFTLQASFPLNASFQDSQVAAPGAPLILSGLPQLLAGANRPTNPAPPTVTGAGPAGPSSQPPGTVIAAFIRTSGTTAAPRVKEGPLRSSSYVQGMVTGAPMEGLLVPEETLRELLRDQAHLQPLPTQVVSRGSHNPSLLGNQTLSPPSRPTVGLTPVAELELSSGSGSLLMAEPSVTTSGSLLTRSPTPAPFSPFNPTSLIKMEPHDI
In short: as §1

ELK4 = target: T3, ELK4 (Homo sapiens, UniProt P28324-2 1-405); conditions: protein: recombinant; tags: N-terminal GST; dsDNA, one strand shown
T3 sequence: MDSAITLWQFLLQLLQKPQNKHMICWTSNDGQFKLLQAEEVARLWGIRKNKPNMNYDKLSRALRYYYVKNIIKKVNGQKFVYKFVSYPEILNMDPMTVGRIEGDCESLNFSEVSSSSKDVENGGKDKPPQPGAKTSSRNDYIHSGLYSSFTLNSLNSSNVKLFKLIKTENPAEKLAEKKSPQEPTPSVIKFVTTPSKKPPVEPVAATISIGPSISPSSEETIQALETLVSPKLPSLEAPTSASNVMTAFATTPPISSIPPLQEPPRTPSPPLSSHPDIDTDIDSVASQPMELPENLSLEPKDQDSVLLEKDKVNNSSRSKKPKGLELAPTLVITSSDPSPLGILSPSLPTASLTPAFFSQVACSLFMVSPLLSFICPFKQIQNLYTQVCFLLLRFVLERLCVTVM
In short: as §1

ETV2 = target: T4, ETV2 (Homo sapiens, UniProt O00321 1-342); conditions: protein: recombinant; tags: N-terminal GST; dsDNA, one strand shown
T4 sequence: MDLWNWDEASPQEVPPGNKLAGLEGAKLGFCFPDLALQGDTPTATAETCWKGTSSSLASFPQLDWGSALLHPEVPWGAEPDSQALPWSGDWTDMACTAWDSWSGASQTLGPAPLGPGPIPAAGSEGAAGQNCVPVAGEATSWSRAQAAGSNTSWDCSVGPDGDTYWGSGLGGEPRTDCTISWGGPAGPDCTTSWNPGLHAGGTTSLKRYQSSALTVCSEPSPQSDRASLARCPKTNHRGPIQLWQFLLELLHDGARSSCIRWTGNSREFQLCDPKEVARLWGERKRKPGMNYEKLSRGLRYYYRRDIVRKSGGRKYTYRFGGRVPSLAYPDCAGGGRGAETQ
In short: as §1

ELF3 = target: T5, ELF3 (Homo sapiens, UniProt P78545 1-371); conditions: protein: recombinant; tags: N-terminal GST; dsDNA, one strand shown
T5 sequence: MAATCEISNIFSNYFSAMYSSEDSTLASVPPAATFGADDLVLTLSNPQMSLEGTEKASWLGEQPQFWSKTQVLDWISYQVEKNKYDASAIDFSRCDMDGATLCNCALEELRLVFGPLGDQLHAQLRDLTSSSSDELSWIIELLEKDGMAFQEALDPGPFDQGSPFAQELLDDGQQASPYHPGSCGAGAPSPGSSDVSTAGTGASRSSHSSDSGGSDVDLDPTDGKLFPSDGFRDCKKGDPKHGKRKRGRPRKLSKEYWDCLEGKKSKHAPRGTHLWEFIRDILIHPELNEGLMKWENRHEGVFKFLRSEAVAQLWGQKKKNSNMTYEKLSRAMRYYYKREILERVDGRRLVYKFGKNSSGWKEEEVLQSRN
In short: as §1

CRX = CRX (Homo sapiens, UniProt O43186 1-299); conditions: protein: recombinant; tags: N-terminal GST; dsDNA, one strand shown
CRX, sequence (O43186 whole entry): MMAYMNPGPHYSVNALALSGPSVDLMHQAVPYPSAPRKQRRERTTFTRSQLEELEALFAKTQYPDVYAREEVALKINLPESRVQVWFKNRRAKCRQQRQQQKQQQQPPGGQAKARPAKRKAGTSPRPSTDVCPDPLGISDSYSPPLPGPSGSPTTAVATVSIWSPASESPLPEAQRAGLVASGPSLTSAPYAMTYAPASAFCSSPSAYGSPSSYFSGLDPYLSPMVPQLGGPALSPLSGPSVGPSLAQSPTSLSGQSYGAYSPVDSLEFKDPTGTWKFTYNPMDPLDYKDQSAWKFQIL
In short: as §1

ETV1 = ETV1 (Homo sapiens, UniProt P50549 1-477); conditions: protein: recombinant; tags: N-terminal GST; dsDNA, one strand shown
ETV1, sequence (P50549 whole entry): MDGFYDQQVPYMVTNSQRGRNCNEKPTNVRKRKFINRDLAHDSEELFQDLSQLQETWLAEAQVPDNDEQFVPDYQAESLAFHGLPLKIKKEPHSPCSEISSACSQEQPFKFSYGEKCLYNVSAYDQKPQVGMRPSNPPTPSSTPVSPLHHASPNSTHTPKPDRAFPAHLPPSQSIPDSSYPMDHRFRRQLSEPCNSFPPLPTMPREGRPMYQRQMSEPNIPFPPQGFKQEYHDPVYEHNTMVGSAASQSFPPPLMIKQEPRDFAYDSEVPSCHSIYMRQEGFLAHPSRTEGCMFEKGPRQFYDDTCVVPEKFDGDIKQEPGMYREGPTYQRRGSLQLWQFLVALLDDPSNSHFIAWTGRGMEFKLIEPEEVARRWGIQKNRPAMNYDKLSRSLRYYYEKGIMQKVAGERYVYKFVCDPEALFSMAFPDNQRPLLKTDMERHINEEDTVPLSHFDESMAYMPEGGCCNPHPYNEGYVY
In short: as §1

ERF = target: T6, ERF (Homo sapiens, UniProt P50548 1-548); conditions: protein: recombinant; tags: N-terminal GST; dsDNA, one strand shown
T6 sequence: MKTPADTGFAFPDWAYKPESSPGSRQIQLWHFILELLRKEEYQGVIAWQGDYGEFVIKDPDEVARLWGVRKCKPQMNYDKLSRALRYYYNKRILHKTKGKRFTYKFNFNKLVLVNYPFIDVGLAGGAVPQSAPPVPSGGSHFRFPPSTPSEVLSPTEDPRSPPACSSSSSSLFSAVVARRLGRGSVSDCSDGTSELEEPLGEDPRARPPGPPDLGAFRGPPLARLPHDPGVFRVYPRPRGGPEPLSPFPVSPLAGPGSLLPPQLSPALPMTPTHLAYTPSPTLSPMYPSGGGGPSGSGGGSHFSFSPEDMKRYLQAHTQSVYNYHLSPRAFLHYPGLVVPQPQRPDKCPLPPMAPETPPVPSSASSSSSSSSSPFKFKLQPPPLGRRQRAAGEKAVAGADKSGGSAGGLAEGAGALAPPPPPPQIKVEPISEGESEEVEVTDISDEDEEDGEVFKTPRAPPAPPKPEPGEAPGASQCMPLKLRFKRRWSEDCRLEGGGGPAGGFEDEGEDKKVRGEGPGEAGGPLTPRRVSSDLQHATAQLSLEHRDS
In short: as §1

ETV3L = target: T7, ETV3L (Homo sapiens, UniProt Q6ZN32 1-361); conditions: protein: recombinant; tags: N-terminal GST; dsDNA, one strand shown
T7 sequence: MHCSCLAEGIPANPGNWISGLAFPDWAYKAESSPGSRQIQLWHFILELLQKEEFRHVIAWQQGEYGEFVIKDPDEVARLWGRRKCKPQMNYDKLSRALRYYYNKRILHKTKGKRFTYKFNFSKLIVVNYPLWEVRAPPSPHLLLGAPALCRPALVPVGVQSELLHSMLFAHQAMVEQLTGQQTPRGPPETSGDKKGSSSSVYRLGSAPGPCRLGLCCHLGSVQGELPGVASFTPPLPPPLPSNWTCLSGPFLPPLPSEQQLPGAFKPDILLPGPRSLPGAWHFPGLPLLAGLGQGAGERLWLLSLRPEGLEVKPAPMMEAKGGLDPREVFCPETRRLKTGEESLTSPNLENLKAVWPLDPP
In short: as §1

ETS2 = target: T8, ETS2 (Homo sapiens, UniProt P15036 1-469); conditions: protein: recombinant; tags: N-terminal GST; dsDNA, one strand shown
T8 sequence: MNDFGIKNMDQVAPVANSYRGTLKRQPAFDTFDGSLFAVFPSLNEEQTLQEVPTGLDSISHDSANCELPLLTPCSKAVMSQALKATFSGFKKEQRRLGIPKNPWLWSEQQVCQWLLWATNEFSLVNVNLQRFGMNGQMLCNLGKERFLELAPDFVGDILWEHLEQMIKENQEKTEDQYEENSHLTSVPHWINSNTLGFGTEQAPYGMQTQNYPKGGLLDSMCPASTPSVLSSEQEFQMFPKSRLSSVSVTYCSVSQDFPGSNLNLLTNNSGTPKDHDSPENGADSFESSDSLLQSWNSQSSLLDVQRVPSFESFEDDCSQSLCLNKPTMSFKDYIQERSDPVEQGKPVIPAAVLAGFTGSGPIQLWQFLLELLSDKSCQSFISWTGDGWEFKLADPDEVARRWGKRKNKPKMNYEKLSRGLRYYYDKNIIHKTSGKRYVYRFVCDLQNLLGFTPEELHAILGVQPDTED
In short: as §1

SPDEF = target: T9, SPDEF (Homo sapiens, UniProt O95238 1-335); conditions: protein: recombinant; tags: N-terminal GST; dsDNA, one strand shown
T9 sequence: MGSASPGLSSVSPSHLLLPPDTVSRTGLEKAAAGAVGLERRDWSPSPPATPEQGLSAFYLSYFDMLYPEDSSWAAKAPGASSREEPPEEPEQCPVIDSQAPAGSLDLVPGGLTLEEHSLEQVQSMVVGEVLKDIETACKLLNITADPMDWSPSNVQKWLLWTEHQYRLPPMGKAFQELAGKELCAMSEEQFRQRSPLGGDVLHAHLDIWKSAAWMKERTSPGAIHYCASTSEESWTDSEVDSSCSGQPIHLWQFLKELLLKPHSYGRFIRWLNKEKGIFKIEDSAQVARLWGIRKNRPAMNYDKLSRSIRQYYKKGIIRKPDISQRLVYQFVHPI
In short: as §1

ETV7 = target: T10, ETV7 (Homo sapiens, UniProt Q9Y603 1-341); conditions: protein: recombinant; tags: N-terminal GST; dsDNA, one strand shown
T10 sequence: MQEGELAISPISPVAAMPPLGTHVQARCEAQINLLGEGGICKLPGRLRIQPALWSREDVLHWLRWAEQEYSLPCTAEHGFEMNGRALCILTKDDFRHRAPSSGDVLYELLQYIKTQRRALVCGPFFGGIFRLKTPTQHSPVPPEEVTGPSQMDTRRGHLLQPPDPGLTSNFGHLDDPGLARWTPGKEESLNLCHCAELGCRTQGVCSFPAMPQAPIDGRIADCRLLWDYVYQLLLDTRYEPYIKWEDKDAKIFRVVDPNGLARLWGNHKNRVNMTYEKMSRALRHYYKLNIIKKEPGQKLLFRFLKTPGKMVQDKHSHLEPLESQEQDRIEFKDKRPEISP
In short: as §1

ELF5 = target: T11, ELF5 (Homo sapiens, UniProt Q9UKW6-2 1-255); conditions: protein: recombinant; tags: N-terminal GST; dsDNA, one strand shown
T11 sequence: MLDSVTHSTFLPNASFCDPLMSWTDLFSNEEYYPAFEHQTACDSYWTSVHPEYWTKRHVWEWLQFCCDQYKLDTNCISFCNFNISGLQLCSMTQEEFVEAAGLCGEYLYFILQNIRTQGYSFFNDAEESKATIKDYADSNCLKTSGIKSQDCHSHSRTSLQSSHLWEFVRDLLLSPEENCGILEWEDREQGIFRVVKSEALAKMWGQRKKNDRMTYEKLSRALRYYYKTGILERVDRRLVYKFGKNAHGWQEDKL
In short: as §1

ETV3 = target: T12, ETV3 (Homo sapiens, UniProt P41162-2 1-143); conditions: protein: recombinant; tags: N-terminal GST; dsDNA, one strand shown
T12 sequence: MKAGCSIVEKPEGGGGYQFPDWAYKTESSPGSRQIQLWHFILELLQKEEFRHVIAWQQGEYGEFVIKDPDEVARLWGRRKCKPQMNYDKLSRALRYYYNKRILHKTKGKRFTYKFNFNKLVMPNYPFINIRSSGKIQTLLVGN
In short: as §1

ETV6 = ETV6 (Homo sapiens, UniProt P41212 1-452); conditions: protein: recombinant; tags: N-terminal GST; dsDNA, one strand shown
ETV6, sequence (P41212 whole entry): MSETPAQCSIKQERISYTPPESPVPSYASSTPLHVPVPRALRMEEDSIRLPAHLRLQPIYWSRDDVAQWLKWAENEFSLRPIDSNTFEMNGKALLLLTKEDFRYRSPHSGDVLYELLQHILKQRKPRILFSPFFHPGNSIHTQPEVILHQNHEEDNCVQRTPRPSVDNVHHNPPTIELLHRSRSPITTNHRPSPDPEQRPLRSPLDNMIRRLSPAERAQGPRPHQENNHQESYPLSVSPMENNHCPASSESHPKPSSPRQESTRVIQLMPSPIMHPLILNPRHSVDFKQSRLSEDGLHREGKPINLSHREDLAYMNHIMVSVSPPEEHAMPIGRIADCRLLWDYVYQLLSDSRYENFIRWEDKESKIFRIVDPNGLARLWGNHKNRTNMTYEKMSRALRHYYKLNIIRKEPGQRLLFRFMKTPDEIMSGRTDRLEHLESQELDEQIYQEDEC
In short: as §1

## ATCCAC
FEV
  binding signal: 1.14 fold enrichment (6-mer frequency, TF over GST control)
ETV5
  binding signal: 1.18 fold enrichment (6-mer frequency, TF over GST control)
HSF1
  binding signal: 1.36 fold enrichment (6-mer frequency, TF over GST control)
SPIC
  binding signal: 1.24 fold enrichment (6-mer frequency, TF over GST control)
ELF4
  binding signal: 1.22 fold enrichment (6-mer frequency, TF over GST control)
ELK4
  binding signal: 1.32 fold enrichment (6-mer frequency, TF over GST control)
ETV2
  binding signal: 1.23 fold enrichment (6-mer frequency, TF over GST control)
ELF3
  binding signal: 1.14 fold enrichment (6-mer frequency, TF over GST control)
CRX
  binding signal: 1.48 fold enrichment (6-mer frequency, TF over GST control)
ETV1
  binding signal: 1.2 fold enrichment (6-mer frequency, TF over GST control)
ERF
  binding signal: 1.27 fold enrichment (6-mer frequency, TF over GST control)
ETV3L
  binding signal: 1.05 fold enrichment (6-mer frequency, TF over GST control)
ETS2
  binding signal: 1.2 fold enrichment (6-mer frequency, TF over GST control)
SPDEF
  binding signal: 1.18 fold enrichment (6-mer frequency, TF over GST control)
ETV7
  binding signal: 1.18 fold enrichment (6-mer frequency, TF over GST control)
ELF5
  binding signal: 1.16 fold enrichment (6-mer frequency, TF over GST control)
ETV3
  binding signal: 1.14 fold enrichment (6-mer frequency, TF over GST control)
ETV6
  binding signal: 1.25 fold enrichment (6-mer frequency, TF over GST control)
